Experimental data taken from PubChem BioAssay.
Activity calls are given as the source filed them.

What was measured:
Albumin (Bos taurus) = Albumin (Bos taurus) (UniProt P02769); assay: compounds binding labelled BSA control protein – biochemical, small-molecule microarray, Alexa647 label, 635/667 nm fluorescence, artefact control for SMM control protein annotation, profiling panel (AID 1118); settings: BSA-A647 binding, fluorescence 635 nm, higher = more signal;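 further: score merges 667 nm emission intensity and signal-to-noise per printed compound spot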
Sequence of Albumin (Bos taurus) (P02769 whole entry, looked up): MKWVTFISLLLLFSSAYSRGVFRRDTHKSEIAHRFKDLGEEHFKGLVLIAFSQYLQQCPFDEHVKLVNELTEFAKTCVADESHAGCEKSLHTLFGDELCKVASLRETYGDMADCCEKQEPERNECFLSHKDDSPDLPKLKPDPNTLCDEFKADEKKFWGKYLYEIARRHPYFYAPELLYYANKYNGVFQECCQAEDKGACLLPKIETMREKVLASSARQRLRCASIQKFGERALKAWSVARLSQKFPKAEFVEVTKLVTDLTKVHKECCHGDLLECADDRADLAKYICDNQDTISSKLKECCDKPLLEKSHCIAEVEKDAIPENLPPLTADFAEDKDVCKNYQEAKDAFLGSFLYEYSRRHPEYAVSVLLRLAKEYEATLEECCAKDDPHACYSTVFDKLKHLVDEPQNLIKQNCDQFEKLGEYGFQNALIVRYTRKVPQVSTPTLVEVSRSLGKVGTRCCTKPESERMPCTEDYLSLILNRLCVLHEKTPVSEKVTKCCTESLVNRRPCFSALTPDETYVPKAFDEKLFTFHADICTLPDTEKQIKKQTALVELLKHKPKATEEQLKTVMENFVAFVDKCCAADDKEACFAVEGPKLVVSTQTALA

[1] = probe aXIP binding to arrayed compounds – biochemical, NeuroSMM set, 635/667 nm fluorescence, primary screen (AID 1119); settings: small-molecule microarray, higher = more signal, called active from +8 up or from −8 down;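 further: probe is the protein aXip251-270 applied at 1 µg/mL to compound-printed slides; binding of probe to printed compounds measured as 667 nm fluorescence plus signal to noise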
[2] = probe aNOTCH3 binding on compound microarray – biochemical, small-molecule microarray, 635/667 nm fluorescence, primary screen (AID 1120); settings: higher = more signal;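 further: probe is a biotin-tagged antibody raised against NOTCH3 rather than NOTCH3 protein; score merges spot fluorescence near 667 nm with spot signal to noise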
[3] = probe aNOTCH2 binding on compound microarray – biochemical, small-molecule microarray, 635/667 nm fluorescence, primary screen (AID 1121); settings: higher = more signal;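 further: score merges feature fluorescence read at 667 nm with its signal to noise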
[4] = target: Carbonic anhydrase 2 (Homo sapiens) (UniProt P00918); assay: compounds binding carbonic anhydrase 2 – biochemical, small-molecule microarray, Alexa647-labelled CAII, profiling panel (AID 1122); settings: CAII-A647 binding fluorescence, higher = more signal
[5] = COS7 lysate on small-molecule microarray, probe aHis, 635 nm (AID 1123); settings: COS7 cell lysate, fluorescence, higher = more signal;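 further: z-score combines 667nm fluorescence intensity with signal-to-noise per printed compound spot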
[6] = probe aLAP1 signal on lysate-treated microarray – cell lysate, small-molecule microarray, COS7 lysate, primary screen (AID 1124); settings: probe aLAP1, fluorescence, higher = more signal;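 further: lysate comes from COS7 cells expressing LAP1 and is applied at 0.3 µg/mL; score merges spot fluorescence near 667 nm with signal-to-noise over triplicate slides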
Sam68 (KHDRBS1) = assay: compounds binding KHDRBS1 protein – biochemical, small-molecule microarray, 635 nm fluorescence, primary screen (AID 1125); settings: higher = more signal;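 further: score merges 667 nm channel intensity with signal to noise over triplicate slides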
[7] = tested on: Chordin-like protein 2 (CHRDL2); assay: compounds binding chordin-like 2 – biochemical, small-molecule microarray, 635 nm fluorescence, primary screen (AID 1126); settings: fluorescence 635 nm, higher = more signal;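 further: printed compound slides probed with Chrdl2 protein at 4 µg/mL for 1 h at 4 C; score merges 667 nm emission intensity with signal to noise over three replicate slides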
[8] = target: Concanavalin-A (Canavalia ensiformis) (UniProt P02866); assay: compounds binding concanavalin A lectin – biochemical, small-molecule microarray, Alexa647 label, 635 nm, artefact control for SMM control protein annotation, primary screen (AID 1127); settings: ConA-A647 binding fluorescence, higher = more signal;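 further: z combines 667 nm emission intensity with signal-to-noise across three replicate slides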
Sequence of Concanavalin-A (Canavalia ensiformis) (P02866 whole entry, looked up): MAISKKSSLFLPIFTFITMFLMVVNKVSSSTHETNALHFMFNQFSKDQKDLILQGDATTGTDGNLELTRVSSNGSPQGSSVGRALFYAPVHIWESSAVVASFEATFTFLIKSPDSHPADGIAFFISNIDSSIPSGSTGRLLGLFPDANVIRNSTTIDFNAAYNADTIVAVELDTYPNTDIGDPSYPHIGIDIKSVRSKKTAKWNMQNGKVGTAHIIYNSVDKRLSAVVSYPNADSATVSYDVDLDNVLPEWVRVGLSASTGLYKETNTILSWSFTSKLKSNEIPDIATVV

[9] = compounds binding Alexa647 anti-His antibody – biochemical, small-molecule microarray, 635 nm fluorescence, artefact control for SMM control protein annotation, primary screen (AID 1128); settings: higher = more signal;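 further: score merges feature fluorescence with signal-to-noise for each printed compound spot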
[10] = tested on: Human papillomavirus type 1a E7 protein (residues 1-88); assay: HPV1a E7 small-molecule binders, primary screen, biochemical, small-molecule microarray, residues 1-88, 635 nm (AID 1129); settings: small-molecule microarray binding, fluorescence 635 nm; higher = more signal
[11] = target: Focal adhesion kinase 1 (Homo sapiens) (UniProt Q05397); assay: PTK2 protein binding on printed compound slides – biochemical, small-molecule microarray, 635/667 nm fluorescence, BSA, DTT, primary screen (AID 1130); settings: 635 nm fluorescence, higher = more signal;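 further: composite of spot emission at 667 nm and signal to noise over triplicate slides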
Sequence of Focal adhesion kinase 1 (Homo sapiens) (Q05397 whole entry, looked up): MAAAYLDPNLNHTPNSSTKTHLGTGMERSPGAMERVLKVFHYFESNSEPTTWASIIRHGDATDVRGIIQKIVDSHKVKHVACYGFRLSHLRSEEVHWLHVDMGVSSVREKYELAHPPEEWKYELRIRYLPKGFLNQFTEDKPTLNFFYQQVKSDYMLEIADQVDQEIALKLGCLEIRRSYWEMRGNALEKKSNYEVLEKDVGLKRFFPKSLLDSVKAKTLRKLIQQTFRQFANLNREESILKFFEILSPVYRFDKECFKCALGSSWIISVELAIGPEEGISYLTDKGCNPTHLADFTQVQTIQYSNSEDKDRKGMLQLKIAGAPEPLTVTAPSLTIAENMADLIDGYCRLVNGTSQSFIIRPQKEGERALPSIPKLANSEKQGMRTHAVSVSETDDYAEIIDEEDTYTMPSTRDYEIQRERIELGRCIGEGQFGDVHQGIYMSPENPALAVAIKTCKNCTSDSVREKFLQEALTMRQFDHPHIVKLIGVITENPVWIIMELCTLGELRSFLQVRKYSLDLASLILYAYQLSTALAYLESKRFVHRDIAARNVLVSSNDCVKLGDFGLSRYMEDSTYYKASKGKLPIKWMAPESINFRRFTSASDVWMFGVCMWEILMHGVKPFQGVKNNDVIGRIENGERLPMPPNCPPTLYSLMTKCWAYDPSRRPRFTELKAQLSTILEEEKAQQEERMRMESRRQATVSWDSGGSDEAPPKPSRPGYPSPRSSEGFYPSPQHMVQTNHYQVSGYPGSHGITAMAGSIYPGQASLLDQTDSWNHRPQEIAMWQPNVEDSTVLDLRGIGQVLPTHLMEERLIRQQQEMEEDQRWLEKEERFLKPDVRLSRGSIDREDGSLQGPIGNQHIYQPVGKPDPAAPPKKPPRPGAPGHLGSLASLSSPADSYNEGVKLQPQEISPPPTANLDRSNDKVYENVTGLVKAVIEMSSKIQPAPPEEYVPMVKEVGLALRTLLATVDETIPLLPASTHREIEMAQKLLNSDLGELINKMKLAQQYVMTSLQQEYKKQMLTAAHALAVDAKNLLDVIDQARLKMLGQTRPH

[12] = tested on: Fibrinogen (Alexa647-labelled); assay: Alexa647-fibrinogen binding to printed small molecules – biochemical, small-molecule microarray, 635/667 nm fluorescence, artefact control for SMM control-protein annotation, profiling panel (AID 1131); settings: fibrinogen-A647 binding fluorescence, higher = more signal;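 further: z-score merges 667 nm fluorescence with per-spot signal-to-noise over triplicate slides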
[13] = target: Follistatin (Homo sapiens) (UniProt P19883); assay: FST protein binding to printed compounds – biochemical, small-molecule microarray, 635/667 nm fluorescence, primary screen (AID 1132); settings: 635 nm fluorescence, higher = more signal
Sequence of Follistatin (Homo sapiens) (P19883 whole entry, looked up): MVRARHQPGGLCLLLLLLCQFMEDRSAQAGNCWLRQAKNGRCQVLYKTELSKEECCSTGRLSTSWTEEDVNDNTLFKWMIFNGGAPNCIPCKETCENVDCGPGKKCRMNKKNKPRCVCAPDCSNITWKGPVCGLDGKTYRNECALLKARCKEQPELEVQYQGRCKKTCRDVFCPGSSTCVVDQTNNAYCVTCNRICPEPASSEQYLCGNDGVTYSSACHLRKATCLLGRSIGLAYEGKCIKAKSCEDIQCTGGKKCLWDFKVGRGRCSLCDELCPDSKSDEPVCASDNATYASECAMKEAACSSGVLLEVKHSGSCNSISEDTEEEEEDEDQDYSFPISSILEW

[14] = target: Fibroblast growth factor 2 (Homo sapiens) (UniProt P09038); assay: basic fibroblast growth factor binding to printed compounds – biochemical, small-molecule microarray, 635/667 nm fluorescence, primary screen (AID 1133); settings: FGF2, fluorescence 635/667, higher = more signal
Sequence of Fibroblast growth factor 2 (Homo sapiens) (P09038 whole entry, looked up): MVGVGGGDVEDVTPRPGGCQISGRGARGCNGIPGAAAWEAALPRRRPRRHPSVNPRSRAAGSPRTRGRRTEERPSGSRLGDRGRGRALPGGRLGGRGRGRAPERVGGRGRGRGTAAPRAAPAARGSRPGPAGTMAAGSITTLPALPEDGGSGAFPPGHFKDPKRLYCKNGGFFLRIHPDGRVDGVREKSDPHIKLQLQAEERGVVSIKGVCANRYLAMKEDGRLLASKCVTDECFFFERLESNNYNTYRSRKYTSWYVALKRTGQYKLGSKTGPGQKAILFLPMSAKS

[15] = JC-1 mitochondrial potential readout, lung cancer cells – cell-based, A549, JC-1 fluorescence, basal, 24 h, 100 nL, profiling panel (AID 1138); settings: higher = more signal;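 further: A549 lung adenocarcinoma cells under basal conditions with no added stimulus; test concentration not given here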
Lefty1 = Lefty1 protein binding to printed compounds – biochemical, small-molecule microarray, 635/667 nm fluorescence, primary screen (AID 1139); settings: fluorescence 635/667, higher = more signal
[16] = tested on: wheat germ agglutinin (Triticum aestivum), Alexa647-labelled; assay: Alexa647-WGA lectin binding to printed small molecules – biochemical, small-molecule microarray, 635/667 nm fluorescence, artefact control for SMM control-protein annotation, profiling panel (AID 1140); settings: WGA-A647 binding, 635 nm fluorescence, higher = more signal;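 further: score merges 667 nm feature emission with signal to noise over triplicate slides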
[17] = target: Luciferin 4-monooxygenase (Photinus pyralis) (UniProt P08659); assay: inhibition of purified Photinus pyralis luciferase – biochemical, luminescence, purified enzyme, 2006 set, primary screen (AID 1141); settings: purified firefly luciferase, SteadyGlo luminescence, 30 min; higher = more signal, called active from +8 up or from −8 down;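 further: cell-free assay with purified firefly luciferase at 100 ng per well in PBS; test concentration not given here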
Sequence of Luciferin 4-monooxygenase (Photinus pyralis) (P08659 whole entry, looked up): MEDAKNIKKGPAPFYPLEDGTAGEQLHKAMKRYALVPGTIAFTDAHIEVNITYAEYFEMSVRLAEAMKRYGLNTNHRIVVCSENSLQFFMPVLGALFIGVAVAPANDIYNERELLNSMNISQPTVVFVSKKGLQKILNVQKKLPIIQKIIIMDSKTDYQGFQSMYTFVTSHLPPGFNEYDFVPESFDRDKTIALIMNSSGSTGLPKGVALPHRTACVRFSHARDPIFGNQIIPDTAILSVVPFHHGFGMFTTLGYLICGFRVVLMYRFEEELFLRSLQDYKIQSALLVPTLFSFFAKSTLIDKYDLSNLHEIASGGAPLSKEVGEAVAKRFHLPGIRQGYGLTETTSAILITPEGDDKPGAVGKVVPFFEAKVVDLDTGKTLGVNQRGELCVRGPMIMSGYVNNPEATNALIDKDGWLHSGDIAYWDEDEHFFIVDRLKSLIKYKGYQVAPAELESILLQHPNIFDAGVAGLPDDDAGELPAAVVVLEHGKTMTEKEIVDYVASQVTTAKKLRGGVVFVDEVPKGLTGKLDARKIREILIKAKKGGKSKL

| SMILES | composite z-score (Albumin (Bos taurus)) | composite Z-score [1] | composite z-score [2] | composite z-score [3] | composite z-score [4] | composite z-score [5] | composite z-score [6] | composite z-score (Sam68 (KHDRBS1)) | composite z-score [7] | composite z-score [8] | composite z-score [9] | composite z-score [10] | composite z-score [11] | composite z-score [12] | composite z-score [13] | composite z-score [14] | z-score [15] | composite z-score (Lefty1) | composite z-score [16] | z-score [17] |
| --- | --- | --- | --- | --- | --- | --- | --- | --- | --- | --- | --- | --- | --- | --- | --- | --- | --- | --- | --- | --- |
| COC(=O)[C@@H]1CC[C@@H](C)[C@H](c2ccc(Br)cc2)N1 | -0.0822 | 0.644 (inactive) | -0.0111 | -0.0165 | -0.203 | 0.0852 | -0.117 | -0.8 | 0.202 | 0.0592 | 0.949 | 0.0613 | 0.867 | 0.689 | -0.177 | -0.0826 | 0.864 | -0.0352 | 0.0075 | -0.482 (inactive) |
| CCN1C(=O)[C@H]2[C@H]3[C@H](O)[C@H](O)CC(=NOC[C@H]4O[C@H](c5ccccc5)C=C[C@@H]4Oc4ccc(OC)cc4)[C@@H]3CC[C@H]2C1=O | 0.741 | 0.246 (inactive) | 0.0311 | -0.0274 | 0.353 | 0.383 | 0.106 | 1.16 | 0.514 | 0.817 | -0.157 | 0.829 | -0.139 | 0.894 | 0.74 | 1.01 | 0.385 | 1.19 | 0.246 | 0.468 (inactive) |
| COc1ccc(O[C@H]2C=C[C@@H](c3ccccc3)O[C@@H]2COC(=O)CCC(C)=NOC(C)CN2CCCc3nc(C)c(C)cc32)cc1 (stereo not given in full) | 0.247 | 1.32 (inactive) | 0.0013 | -0.106 | 0.21 | 0.676 | 0.304 | 1.31 | 0.43 | 1.01 | 0.264 | 1.11 | 0.0304 | 0.381 | 0.653 | 0.584 | 1.89 | 0.901 | -0.028 | 0.503 (inactive) |
| Cc1ccc(S(=O)(=O)NC(CCc2ccccc2)CC(=O)C(C)(C)C)cc1 (stereo not given) | -0.122 | 0.6 (inactive) | 0.0591 | -0.0984 | 0.0117 | 0.0881 | -0.113 | 0.93 | 0.686 | 0.87 | 0.569 | 0.7 | 0.0786 | 0.821 | 0.615 | 0.939 | -0.124 | 0.625 | 0.693 | 0.74 (inactive) |
| CCOC(=O)[C@H](CC(C)C)NC(=O)CCC1CC(OC(=O)NCc2cccc3ccccc23)CC2(CCCC(COC(=O)NCC3CCCCC3)O2)O1 (stereo not given in full) | 0.14 | 0.526 (inactive) | 0.0311 | -0.0896 | 0.392 | 0.0741 | -0.0193 | 1.29 | 0.32 | 1.08 | 0.685 | 1.13 | -0.368 | 0.297 | 0.62 | 0.594 | -1.07 | 0.733 | 0.0121 | 1 (inactive) |
